Compounds with a hit are over-represented: about 1.8% of the library has one in this group of screens.
Peg3 imprint = qHTS Assay for Compounds that Induce Erasure of Genomic Imprints | mouse ES Peg3-LacZ reporter, beta-gal luminescence, 40 h | Potency, µM (highest dose often 60.7 µM), most hits filed as activators | 110,000 compounds, 0.02% hits | AID 1948, 2009
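Readout: BetaGlo luminescence (5 min, room temp) for LacZ from the normally silent maternal Peg3 allele in female Peg3LacZ-Neo ES cells. Cells 300/well, 40 h, 37C, 5% CO2. Data normalized per plate to negative controls.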
p53ts 32C kill = qHTS Screen for Compounds that Selectively Target Cancer Cells with p53 Mutations: Cytotoxicity of p53ts Cells at the Permissive Temperature | 130,000 compounds, 0.93% hits | Potency, µM (highest dose often 46.1 µM), actives largely listed as cytotoxic | AID 924, 2007 | H1299-p53A138V at 32C, ATP luminescence viability, 24 h; also: nearly all actives have a fitted effect of over 55% in size
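Cells: H1299 p53ts (A138V), 600/well, pre-incubated 16–30 h at 37C. Cpd up to 46 uM, 24 h, 32C. Readout: ATPlite luminescence, 20 min RT. Normalization: DMSO vs tamoxifen 100 uM. AC50 by Hill equation.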
p53ts 39C kill = qHTS Screen for Compounds that Selectively Target Cancer Cells with p53 Mutations: Cytotoxicity of p53ts Cells at the Nonpermissive Temperature | H1299-p53A138V viability at 39C, ATP luminescence, 24 h | Potency, µM (titrated, usually from 46.1 µM), actives largely listed as cytotoxic | 130,000 compounds, 1.5% hits | AID 902, 2007; also: nearly all actives have a fitted effect of over 55% in size
Of the large screens only hits and unclear results are named; the others gave an inactive call. Calls follow the shape of the dose curve; as a rule, active = well fitted curve in the direction sought with a large enough effect; inconclusive = small, poorly fitted or top-dose-only effect, or another doubt; inactive = no such curve, though single readings can be large; an effect the other way counts as inactive or inconclusive.

CC(C)c1ccc(OC(=O)c2cc(-c3ccc(Cl)cc3)on2)cc1	none
CCC(Sc1nnc(C)n2c1cc1occc12)C(=O)Nc1ccccc1F (stereo not drawn)	p53ts 32C kill inconclusive, p53ts 39C kill inconclusive
CCCN(C(=O)c1cc2c(s1)-c1ccccc1SC2)c1ccccc1F	p53ts 39C kill 25.1µM
COCc1nnc(NC(=O)c2ccc(S(=O)(=O)N(C)C3CCCCC3)cc2)o1	p53ts 39C kill inconclusive
COc1ccc(NC(=O)c2ccc3c(=O)n4nc(Nc5ccccc5C)sc4nc3c2)cc1	none
Brc1ccccc1-c1nc(-c2ccccc2)no1	p53ts 32C kill 13µM, p53ts 39C kill inconclusive
CN1CCN(Cc2cc(COCc3ccccc3)c3cccnc3c2O)CC1	p53ts 39C kill 5µM
OCCNc1nc(Nc2ccccc2)nc2ccccc12	none (no result: Peg3 imprint)
CCc1nnc(NC(=O)c2ccc(S(=O)(=O)N(CC(C)C)CC(C)C)cc2)o1	p53ts 39C kill 13µM
CC(C)=CC(=O)Nc1ccc2c(c1)OCO2	p53ts 32C kill 10µM, p53ts 39C kill inconclusive
Cc1cccc(NC(=O)Cn2c(=O)n(CCCCCC(=O)NCc3ccccc3)c(=O)c3sccc32)c1	none
CS(=O)(=O)N1CCN(C(=O)c2cc(-c3cccs3)nc3ccccc23)CC1	none
CCC(CO)Nc1ncnc2c1cnn2-c1ccc(C)cc1 (stereo not drawn)	p53ts 32C kill inconclusive, p53ts 39C kill 16µM
COc1cc(O)c(C(=O)/C=C/c2ccc(OC)c(O)c2)c(OC)c1	p53ts 32C kill 10µM
CN=c1scc(-c2cccs2)n1/N=C/c1ccc(O)c(O)c1O	p53ts 39C kill 6.3µM (no result: Peg3 imprint, p53ts 32C kill)
Cc1cccc(Cn2nnc3c(=O)[nH]c(C4CCCN(C(=O)c5ccc(C(C)(C)C)cc5)C4)nc32)c1 (stereo not drawn)	p53ts 32C kill inconclusive, p53ts 39C kill 25.1µM
Cc1ccc(-n2ncc3c(NC(C)c4ccccc4)ncnc32)cc1 (stereo not drawn)	p53ts 32C kill inconclusive, p53ts 39C kill inconclusive
CCc1cccc(NC(=O)CSc2nncn3c2cc2sccc23)c1	p53ts 39C kill inconclusive
CCOc1ccc(NC(=O)c2ccco2)cc1	p53ts 32C kill 10µM, p53ts 39C kill 10µM
O=C(CN1C(=O)C(c2ccc(F)cc2)=NC12CCCCCC2)Nc1ccc(F)c(Cl)c1	p53ts 39C kill 10µM
O=C(COc1ccc([N+](=O)[O-])cc1)NCC1(N2CCOCC2)CCCCC1	none
COc1ccc2c(c1OC)C(=O)N1c3cccc(Cl)c3C(=O)OC21 (stereo not drawn)	none
Cc1cccc(-n2c(=O)c3c(c4cc(C)ccc4n3C)n(CC(=O)N3CCCC3)c2=O)c1	p53ts 39C kill inconclusive
CCOC(=O)OCC1OC(C#CC(C)(C)C)C=CC1OC(=O)OCC (stereo not drawn)	none (no result: Peg3 imprint)
Cc1cc(C(=O)Nc2ccc3c(c2)OCCO3)c(C)o1	p53ts 32C kill 16µM, p53ts 39C kill 13µM
CCc1ccc(NC(=O)N2CCC(N3CCN(Cc4ccc(C)cc4)C(=O)C3=O)CC2)cc1	none
Cc1csc2nc(-c3cccc(NC(=O)c4ccccc4F)c3)cn12	p53ts 32C kill inconclusive, p53ts 39C kill 6.3µM
Oc1c(I)cc(Cl)c2cccnc12	p53ts 32C kill inconclusive, p53ts 39C kill 7.9µM
Oc1ccc(CN2CCN(Cc3ccccc3)CC2)c2cccnc12	p53ts 32C kill inconclusive
CCOc1ccccc1CNC(=O)CCn1cccn1	none
CCN1CCN(c2cc(C)c3cc(NC(=O)/C=C/c4cccc(OC)c4OC)ccc3n2)CC1	p53ts 32C kill inconclusive, p53ts 39C kill inconclusive
CCCN[C@@H](C)C(=O)Nc1c(C)csc1C(=O)OC	none
CC(=O)OC[C@@H]1O[C@H](C/C=N\O[C@@H](C)c2cc(-c3c(C)cc(C)cc3C)no2)C=C[C@@H]1OC(C)=O	none (no result: Peg3 imprint)
CCOC(=O)c1cccc(NC(=O)CSc2nc3cc4ccccc4cc3[nH]2)c1	p53ts 39C kill inconclusive
Oc1c(CN2CCc3ccccc3C2)cc(Cl)c2cccnc12	p53ts 32C kill 13µM, p53ts 39C kill 4µM
O=C(O)c1ccncc1.O=C(O)c1ccncc1.[NH2-].[NH2-].[Pt]	none
O=C(Nc1ccc(N2CCCC2=O)cc1)c1cccc(F)c1	p53ts 32C kill inconclusive, p53ts 39C kill inconclusive
Cc1ccc(C)c(Nc2nn3c(=O)c4ccc(C(=O)NCCc5ccccc5)cc4nc3s2)c1	p53ts 39C kill 3.2µM
COc1ccc(N(C(=O)c2ccc(OC)c(OC)c2)S(=O)(=O)c2ccc(Cl)cc2)cc1	none
Cc1cccc(CCNC(=O)C2CCC(CNS(=O)(=O)c3c(C)cc(C)cc3C)CC2)c1 (stereo not drawn)	none
O=C(c1cc(-c2cccc(Cl)c2)on1)N1CCCCC1	Peg3 imprint inconclusive
Cc1ccc(C)c(Nc2nn3c(=O)c4ccc(C(=O)NCCC5=CCCCC5)cc4nc3s2)c1	p53ts 32C kill inconclusive
Cc1ccc(-n2ncc3c(NC4CCCC4)ncnc32)cc1	p53ts 32C kill 13µM, p53ts 39C kill inconclusive
Cc1ccc(Nc2nnc(SCC(=O)Nc3cccc(S(=O)(=O)N4CCCCC4)c3)s2)cc1	p53ts 39C kill 11µM (no result: Peg3 imprint)
COc1ccccc1Nc1nn2c(=O)c3ccc(C(=O)NC(C)c4ccccc4)cc3nc2s1 (stereo not drawn)	none
C[C@@H]1CN(CCCn2c3ccccc3c3ccccc32)C[C@H](C)N1	p53ts 39C kill 25.1µM
O=S(=O)(c1ccc(F)cc1)N1CCC(n2c(C(F)(F)F)nc3cccnc32)CC1	none
C=CCNS(=O)(=O)c1ncnc2nc[nH]c12	none
O=C(CS(=O)(=O)c1cccc2nsnc12)Nc1ccccc1Cl	none
Cc1ccc(Cl)cc1N1CCN(CCCNC(=O)c2nnc(Cc3cccc(Cl)c3)o2)CC1	p53ts 39C kill 13µM
CC(C)c1ccc(OC(=O)c2cc(-c3ccc4c(c3)OCCO4)on2)cc1	p53ts 32C kill 13µM, p53ts 39C kill 20µM
OC1C=C2CCN3Cc4cc5c(cc4C(C1O)C23)OCO5 (stereo not drawn)	none
CCc1ccccc1N1C(=O)N(C)c2ccccc2S1(=O)=O	none
CCOc1ccc(CNC(=O)C2CCN(C(=O)N3CC(CC)Oc4ccccc43)CC2)cc1 (stereo not drawn)	p53ts 39C kill inconclusive
O=C(CN1C(=O)c2cccc3cccc1c23)Nc1cccc(F)c1	none
O=C(N/N=C1\CCc2ccccc21)c1ccccc1O	p53ts 39C kill 4.5µM (no result: Peg3 imprint, p53ts 32C kill)
OCc1cc([C@@H](O)CNCCCCCCOCCCCc2ccccc2)ccc1O	p53ts 39C kill 13µM
Clc1ccccc1-c1nc(-c2ccncc2)no1	none
O=C(O)C1CCCCC1C(=O)OCCCCOC(=O)C1CCCCC1C(=O)O (stereo not drawn)	none
COc1ccc(OC(=O)c2cc(-c3ccc4c(c3)OCCO4)on2)cc1	p53ts 32C kill 13µM, p53ts 39C kill 13µM
O=C(Nc1ncc2c(n1)CC(c1ccccc1)CC2=O)c1ccco1 (stereo not drawn)	none
Cc1oc2ncn(C)c(=O)c2c1C(=O)Nc1ccc(F)cc1	none
CCCCN(C)CC(O)Cn1cc(/C=C/C(=O)c2ccc(OCC)cc2)c2ccccc21 (stereo not drawn)	p53ts 32C kill 16µM, p53ts 39C kill 5µM
O=C1NCCCC2c3c(cc(Br)c(O)c3Br)OC12N1CCOCC1 (stereo not drawn)	none
O=C(CN1C(=O)COc2ccc(S(=O)(=O)N3CCCC3)cc21)NCCc1ccc(Cl)cc1	none
CCOc1ccccc1NC(=O)CSc1nc2cc(OC)c(OC)cc2c2nc(CCn3c(C)nc4ccccc43)nn12	p53ts 32C kill inconclusive, p53ts 39C kill 5µM
COc1ccc(CNC(=O)C2CCCN(C(=O)c3cnn(-c4ccc(F)cc4)c3-n3cccc3)C2)cc1 (stereo not drawn)	none
